# Test results taken from PubChem BioAssay (NCI).
# About 83,000 compounds went through this panel and 20% of them were active in at least one assay; those are over-represented in the sample as a whole.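 Values shown are percent growth following 48 h exposure of cells in 96-well plates to a single concentration of compound; below 10 was considered active.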 A number with no mark means an inactive call. The source made the active and inactive calls.
# Legend:
# Assay in all cases: NCI-60 one-dose screen, 48 h (100 = growth as untreated, 0 = no growth, -100 = all killed)
# Conditions in all cases: 10 µM unless noted
# NCI-H23 lung = system: NCI-H23 lung
# NCI-H226 lung = system: NCI-H226 lung
# NCI-H322M lung = system: NCI-H322M lung
# HOP-62 NSCLC = system: HOP-62 NSCLC
# NCI-H460 lung = system: NCI-H460 lung
# HOP-92 NSCLC = system: HOP-92 NSCLC
# NCI-H522 lung = system: NCI-H522 lung
# A549/ATCC NSCLC = system: A549/ATCC NSCLC
# 786-0 renal = system: 786-0 renal
# COLO 205 colon = system: COLO 205 colon
Compound,growth (NCI-H23 lung),growth (NCI-H226 lung),growth (NCI-H322M lung),growth (HOP-62 NSCLC),growth (NCI-H460 lung),growth (HOP-92 NSCLC),growth (NCI-H522 lung),growth (A549/ATCC NSCLC),growth (786-0 renal),growth (COLO 205 colon)
CC12CC=CCC1CCC1C2CCC2(C)C(c3ccc(=O)oc3)CCC12O (stereo not given),-44.2% (active),-90.6% (active),-19.9% (active),-65.2% (active),-70.4% (active),1.77% (active),-19.9% (active),-37.7% (active),-42.4% (active),-43.6% (active)
COP(=O)(OC)C(O)c1ccc(Cl)cc1 (stereo not given),98.8%,102%,84.2%,104%,103%,98.1%,89.1%,98.3%,101%,102%
C=C1[C@@H](C)[C@H]2[C@H](Cc3ccccc3)NC(=O)[C@]23[C@@H](O)/C=C/[C@@](C)(O)C(=O)[C@@H](C)C/C=C/[C@H]3[C@@H]1O,68.2%,50.4%,92.2%,5.91% (active),69.3%,-9.38% (active),28%,37.7%,20.1%,-17.8% (active)
CCOC(=O)CCC(NC(=O)C(Cc1ccc(N(CCCl)CCCl)cc1)NC=O)C(=O)OCC (stereo not given),1.98% (active),57.5%,88%,113%,8.71% (active),-2.74% (active),-67.6% (active),61.8%,-40.8% (active),111%
Cc1cc(N(CCCl)CCCl)ccc1C=Nc1cccnc1,56.6%,-45.2% (active),108%,60.4%,26.5%,44.8%,87.3%,67.9%,63%,76.7%
Cc1ccc(C(=O)NCCCOc2ccc(N3C(N)=NC(N)=NC3(C)C)cc2Cl)cc1S(=O)(=O)F,84.4%,91.9%,92.5%,94.7%,46.2%,69.1%,78.3%,77.5%,91%,87.7%
CC[C@H](C)[C@H](NC(=O)[C@H]1CCCCN1C)C(=O)N(C)[C@H](C[C@@H](O)c1nc(C(=O)N[C@@H](Cc2ccccc2)C[C@H](C)C(=O)O)cs1)C(C)C,94.8%,99%,105%,82.4%,95.6%,57.8%,-18% (active),87.1%,90.2%,83.6%
CC[C@@H]1[C@@H](C)O[C@@](O)([C@@H](C)[C@H](O)[C@H](C)[C@H]2OC(=O)/C=C/C=C/[C@H](C)[C@@H]([C@@H](C)[C@@H](O)[C@H](C)[C@@]3(O)C[C@@H](O[C@H]4C[C@@H](O)[C@H](O)C(C)O4)[C@H](CC)[C@@H](C)O3)OC(=O)/C=C/C=C/[C@@H]2C)C[C@H]1O[C@@H]1C[C@@H](O)[C@H](O)C(C)O1 (stereo not given in full),-73.9% (active),-57.5% (active),-96.6% (active),-80.6% (active),-72.6% (active),-89.9% (active),-81.8% (active),-89.7% (active),-86.1% (active),-78.4% (active)
C=CC12CCN(CC1)C(C(O)c1ccnc3ccc(OC)cc13)C2 (stereo not given),100%,89.3%,93.2%,97.5%,89%,75.2%,89%,76.1%,79%,-91.5% (active)
C[N+]12CN3CN(CN(C3)C1)C2,94.3%,103%,110%,88%,107%,71%,94.5%,98.8%,104%,99.4%
CNCc1cccnc1,104%,101%,113%,114%,114%,108%,84.2%,97.6%,107%,122%
CCCCCCCCC(CO)NCCc1ccccc1 (stereo not given),105%,98.6%,88.8%,98%,102%,77.9%,73.7%,83.7%,102%,107%
Clc1ccc(CSC(Cn2ccnc2)c2ccc(Cl)cc2Cl)cc1 (stereo not given),27.1%,52.2%,63.3%,52.6%,23.2%,-4.58% (active),34.6%,27.5%,34.2%,-55.2% (active)
COC(=O)[C@@H](C)C[C@H](Cc1ccc(F)cc1)NC(=O)c1csc([C@@H](C[C@H](C(C)C)N(C)C(=O)[C@@H](NC(=O)[C@H]2CCCCN2C)C2CC2)OC(C)=O)n1,36%,43.2%,39.7%,12.2%,7% (active),46.6%,-15.2% (active),20.1%,13.5%,-73.1% (active)
CO[C@H](C(=O)O)[C@@H]1Cc2cc3cc(OC4CC(OC5CC(O)C(O)C(C)O5)C(O)C(C)O4)c(C)c(O)c3c(O)c2C(=O)[C@H]1OC1CC(OC2CC(OC3CC(C)(O)C(O)C(C)O3)C(O)C(C)O2)C(O)C(C)O1 (stereo not given in full),-0.124% (active),0.862% (active),21.6%,20.7%,11.2%,24.7%,-3.78% (active),13.7%,10.3%,-12.5% (active)
N#CCCNc1ccccc1,110%,106%,110%,116%,111%,94.9%,92.8%,113%,120%,118%
Nc1nnnc2nc[nH]c12,31%,-54.1% (active),28.1%,-11.4% (active),20.6%,1.91% (active),14.6%,34.4%,0.102% (active),6.07% (active)
COc1ccc([As]=[As]c2ccc(OC)c(NCS(=O)(=O)O)c2)cc1NCS(=O)(=O)O (stereo not given),23.3%,61.9%,95.6%,39.7%,88.2%,-21.9% (active),-32.9% (active),69.4%,-46.4% (active),2.8% (active)
